Results on 4 compounds are retold here after PubChem BioAssay (EPA / NIEHS).

Calls of active or inactive are those of the source. How the source made its calls: active means hit-call score of the fitted dose curve at least 0.9, where 1 is the maximum; inactive means score below 0.9.

A short description of assay [1]: ATG_CRE_CIS: Attagene CIS-FACTORIAL HepG2 Assay for human cAMP Responsive Element (CRE) binding protein 3 (AID 2282926). As to conditions: HepG2 CRE cis-reporter, Attagene multiplexed mRNA; actives raise or lower the signal. The procedure, abridged:
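HepG2 cells transiently transfected with cis-element-driven multiple reporter transcription units; CRE reporter mRNA measured 24 h after dosing by RT-PCR, 6-FAM labelling, HpaI digestion and capillary electrophoresis. Bidirectional fit versus DMSO baseline.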

The target of assay [2] is CCAAT/enhancer-binding protein beta (Homo sapiens) (UniProt P17676). Kind of assay: ATG_C_EBP_CIS: Attagene CIS-FACTORIAL HepG2 Assay for human CCAAT/Enhancer Binding Protein (C/EBP) beta (AID 2282927). As to conditions: HepG2 Attagene cis-factorial transcription factor reporter; actives raise or lower the signal. The essentials: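 RT-PCR/capillary electrophoresis fluorescence of reporter mRNA, 24 h post-dose, in HepG2 cells carrying transfected cis-promoter reporter units. Bidirectional curve fitting against DMSO baseline captures gain or loss of signal.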
Chain of CCAAT/enhancer-binding protein beta (Homo sapiens) (P17676 whole entry, looked up): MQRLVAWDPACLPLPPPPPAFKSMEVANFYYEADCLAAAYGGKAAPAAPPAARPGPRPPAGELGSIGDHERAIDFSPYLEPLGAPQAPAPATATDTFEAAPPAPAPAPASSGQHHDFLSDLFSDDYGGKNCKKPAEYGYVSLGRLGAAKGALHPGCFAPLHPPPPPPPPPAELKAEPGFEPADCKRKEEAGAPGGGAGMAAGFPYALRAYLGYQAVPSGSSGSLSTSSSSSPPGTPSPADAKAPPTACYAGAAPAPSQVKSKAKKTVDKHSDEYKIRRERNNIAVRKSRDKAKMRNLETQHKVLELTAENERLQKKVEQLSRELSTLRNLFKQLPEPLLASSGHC

A short description of assay [3]: ATG_CMV_CIS: Attagene CIS-FACTORIAL HepG2 Assay for human CMV (Internal Marker) (AID 2282928).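 Further: endpoint acts as a background internal control marker rather than a target.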 As to conditions: HepG2 CMV promoter reporter, transcription factor profiling; actives raise or lower the signal. The essentials:
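Endogenous transcription factor activity read in HepG2 via transfected cis-promoter reporter units. After 24 h dosing, reporter mRNA measured by RT-PCR/capillary electrophoresis; gain or loss of signal fit relative to DMSO.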

Assay [4] can be described thus: ATG_DR4_LXR_CIS: Attagene CIS-FACTORIAL HepG2 Assay for human Liver X Receptor (LXR), DR4 submotif (AID 2282929). As to conditions: HepG2 Attagene DR4 cis-reporter, mRNA transcription; actives raise or lower the signal. The essentials:
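After transient transfection with multiplexed cis-promoter reporter units, HepG2 cells received test chemicals for 24 h. Reporter mRNA induction, detected by fluorescence after RT-PCR and capillary electrophoresis, was scored relative to DMSO.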

The nature of assay [5]: ATG_AP_1_CIS: Attagene CIS-FACTORIAL HepG2 Assay for human Activator Protein 1 (AP-1) (AID 2282931). Conditions: HepG2 Attagene cis-factorial AP-1 reporter mRNA; actives raise or lower the signal. The procedure, abridged:
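After 24 h incubation with test chemical, RNA from transfected HepG2 cells was reverse-transcribed, amplified, fluorescently labelled and digested before capillary electrophoresis. Reporters were driven by cis-regulatory promoters; activity fitted bidirectionally versus DMSO.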

Assay [6] can be described thus: ATG_BRE_CIS: Attagene CIS-FACTORIAL HepG2 Assay for human Bone Morphogenetic Protein (BMP) Response Element (BRE) (AID 2282933). Conditions: HepG2 BMP response element reporter, Attagene transcription factor profiling; actives raise or lower the signal. The procedure, abridged: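 Gain- or loss-of-signal was derived by bidirectional fitting against DMSO controls. The signal came from reporter mRNA, measured by RT-PCR and capillary electrophoresis, in HepG2 cells transiently carrying multiple reporter units and dosed for 24 h.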

Assay [7] can be described thus: ATG_E_Box_CIS: Attagene CIS-FACTORIAL HepG2 Assay for human Enhancer Box (E-box) (AID 2282936). Conditions: HepG2 E-box cis-reporter transcription, actives raise or lower the signal. The procedure, abridged:
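HepG2 cells transiently transfected with multiplexed cis-element reporter units sensing endogenous transcription factor activity; 24 h compound exposure. Reporter mRNA measured by RT-PCR, 6-FAM primer extension, HpaI digestion and capillary electrophoresis; bidirectional fit versus DMSO.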

A short description of assay [8]: ATG_M_19_CIS: Attagene CIS-FACTORIAL HepG2 Assay for M19 Transcription Factor (Internal Marker) (AID 2282939). Conditions: HepG2 Attagene CIS-FACTORIAL M19 internal marker reporter; actives raise or lower the signal. The essentials:
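Following a 24 h exposure, RNA from transfected HepG2 cells was reverse-transcribed, PCR-amplified with reporter-specific primers, end-labelled with 6-FAM and HpaI-digested before capillary separation. Values represent gain or loss versus DMSO.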

A short description of assay [9]: ATG_GATA_CIS: Attagene CIS-FACTORIAL HepG2 Assay for human GATA Binding Protein (AID 2282944). As to conditions: HepG2 GATA cis-element reporter, Attagene multiplex mRNA; actives raise or lower the signal. The essentials: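 DMSO serves as negative control and baseline for bidirectional fitting of reporter mRNA changes. HepG2 cells bearing transiently transfected cis-promoter reporters were exposed 24 h; transcripts detected via RT-PCR and capillary electrophoresis.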

The nature of assay [10]: ATG_ISRE_CIS: Attagene CIS-FACTORIAL HepG2 Assay for human Interferon Regulatory Factor 1 (IRF1) binding to an Interferon-Stimulated Response Element (ISRE) (AID 2282948). Conditions: HepG2 ISRE cis-reporter (Attagene), mRNA transcription readout; actives raise or lower the signal. The procedure, abridged: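 Transfected HepG2 (multiple reporter transcription units, cis elements) dosed 24 h. RNA → oligo(dT) RT → PCR → 6-FAM primer extension → HpaI → CE. DMSO = negative control/baseline.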

A short description of assay [11]: ATG_M_32_CIS: Attagene CIS-FACTORIAL HepG2 Assay for M32 Transcription Factor (Internal Marker) (AID 2282949).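 Further: background control marker of the multiplexed CIS panel rather than a real target.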 Conditions: HepG2 Attagene cis-factorial M32 reporter, mRNA; actives raise or lower the signal. The essentials:
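Internal background marker read-out: RT-PCR/capillary electrophoresis fluorescence of reporter transcripts from transiently transfected HepG2 cells after 24 h chemical exposure. Activity fitted bidirectionally relative to DMSO negative control.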

Assay [12] can be described thus: ATG_M_06_CIS: Attagene CIS-FACTORIAL HepG2 Assay for M06 Transcription Factor (Internal Marker) (AID 2282950). Conditions: HepG2 Attagene CIS-FACTORIAL M06 internal marker reporter; actives raise or lower the signal. The procedure, abridged:
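Fluorescence-labelled RT-PCR products from cis-promoter reporter units, cut with HpaI and resolved by capillary electrophoresis, give the signal. Cells are human HepG2, dosed for 24 h. Serves as background control, fitted relative to DMSO.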

Assay [13] is described as follows: ATG_MRE_CIS: Attagene CIS-FACTORIAL HepG2 Assay for human Metal Responsive Element (MRE) (AID 2282954). As to conditions: HepG2 MRE cis-reporter transcription, Attagene multiplex; actives raise or lower the signal. The procedure, abridged:
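HepG2 cells transiently transfected with multiple cis-element reporter units measure endogenous MTF1-driven transcription. After 24 h compound exposure, reporter mRNA is quantified by RT-PCR with 6-FAM labelling, HpaI digestion and capillary electrophoresis; bidirectional fits versus DMSO.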

The target of assay [14] is Paired box protein Pax-6 (Homo sapiens) (UniProt P26367). The assay can be described thus: ATG_Pax6_CIS: Attagene CIS-FACTORIAL HepG2 Assay for human Paired Box 6 (PAX6) (AID 2282956). Conditions: HepG2 CIS-FACTORIAL PAX6 reporter transcription, RNA readout; actives raise or lower the signal. The procedure, abridged: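 Transient MRTU transfection of HepG2 → compound exposure 24 h → TriZol RNA, oligo(dT) RT → PCR, 6-FAM primer extension, HpaI cut → capillary electrophoresis; activity fitted both directions against DMSO.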
Chain of Paired box protein Pax-6 (Homo sapiens) (P26367 whole entry, looked up): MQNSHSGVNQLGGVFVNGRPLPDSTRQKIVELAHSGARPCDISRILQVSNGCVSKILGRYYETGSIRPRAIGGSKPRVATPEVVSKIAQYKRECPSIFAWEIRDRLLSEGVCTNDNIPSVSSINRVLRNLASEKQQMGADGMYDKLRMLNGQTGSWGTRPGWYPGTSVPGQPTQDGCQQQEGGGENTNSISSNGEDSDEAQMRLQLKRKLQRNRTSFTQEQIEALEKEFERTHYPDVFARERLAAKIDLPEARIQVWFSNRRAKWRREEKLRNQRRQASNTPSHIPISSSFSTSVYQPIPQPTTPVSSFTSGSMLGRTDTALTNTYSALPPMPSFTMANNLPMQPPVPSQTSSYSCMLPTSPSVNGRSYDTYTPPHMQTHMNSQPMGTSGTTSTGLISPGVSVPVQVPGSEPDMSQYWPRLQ

Assay [15] in a line: ATG_PXRE_CIS: Attagene CIS-FACTORIAL HepG2 Assay for human Pregnane X Receptor Element (PXRE) (AID 2282957). Conditions: HepG2 Attagene CIS-FACTORIAL PXRE reporter, mRNA; actives raise or lower the signal. The essentials:
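HepG2 cells transiently transfected with cis-element-driven multiplexed reporter units; after 24 h chemical exposure, reporter mRNA measured by RT-PCR, 6-FAM labelling, HpaI digestion and capillary electrophoresis. Bidirectional fitting relative to DMSO.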

Assay [16] can be described thus: ATG_Sox_CIS: Attagene CIS-FACTORIAL HepG2 Assay for human SRY-box transcription factor (SOX) (AID 2282960). Conditions: HepG2 Attagene cis-factorial SOX reporter, mRNA; actives raise or lower the signal. The essentials: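 Using transiently transfected HepG2 cells, reporter transcription driven by cis elements was assessed 24 h after dosing. Signal was fluorescence of capillary-separated RT-PCR products, with DMSO defining baseline activity.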

In assay [17] the target is Transcription factor Sp1 (Homo sapiens) (UniProt P08047). The assay can be described thus: ATG_Sp1_CIS: Attagene CIS-FACTORIAL HepG2 Assay for human Specificity Protein 1 (Sp1) (AID 2282961). As to conditions: HepG2 Sp1 cis-reporter transcription, actives raise or lower the signal. The procedure, abridged:
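After transient transfection of HepG2 cells with cis-promoter reporter units and 24 h chemical treatment, reporter transcripts were quantified by RT-PCR and capillary electrophoresis fluorescence. Gain- and loss-of-signal fitted against DMSO.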

The nature of assay [18]: ATG_TA_CIS: Attagene CIS-FACTORIAL HepG2 Assay for human TA Basal Promoter (AID 2282964). Conditions: HepG2 Attagene CIS-factorial TA basal promoter reporter; actives raise or lower the signal. The essentials: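 Multiplexed mRNA reporter assay, HepG2, 24 h. Reporter cDNA amplified, 6-FAM primer-extended, HpaI-cut, CE-sized; DMSO = negative control and baseline.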
Assay [19] is described as follows: ATG_TCF_b_cat_CIS: Attagene CIS-FACTORIAL HepG2 Assay for human T-Cell-Factor with beta-catenin (TCF/b-cat) (AID 2282965). As to conditions: HepG2 TCF/beta-catenin cis-reporter transcription, actives raise or lower the signal. The procedure, abridged:
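HepG2 cells transiently transfected with multiple cis-promoter-regulated reporter transcription units, so endogenous transcription factor activity is measured. Reporter mRNA read 24 hours after dosing by RT-PCR, fluorescent labelling and capillary electrophoresis; bidirectional fitting against DMSO.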

The nature of assay [20]: ATG_TAL_CIS: Attagene CIS-FACTORIAL HepG2 Assay for human TAL Basal Promoter (AID 2282966).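 Further: background control endpoint measuring basal TAL promoter reporter mRNA not a specific factor.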 As to conditions: HepG2 Attagene cis-factorial TAL promoter reporter; actives raise or lower the signal. The essentials:
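HepG2 cells transiently transfected with multiplexed cis-promoter reporter units, dosed 24 h. Reporter mRNA quantified by RT-PCR, 6-FAM labelling, HpaI digestion and capillary electrophoresis; TAL basal promoter serves as background control, fitted bidirectionally versus DMSO.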

Chain of Transcription factor Sp1 (Homo sapiens) (P08047 whole entry, looked up): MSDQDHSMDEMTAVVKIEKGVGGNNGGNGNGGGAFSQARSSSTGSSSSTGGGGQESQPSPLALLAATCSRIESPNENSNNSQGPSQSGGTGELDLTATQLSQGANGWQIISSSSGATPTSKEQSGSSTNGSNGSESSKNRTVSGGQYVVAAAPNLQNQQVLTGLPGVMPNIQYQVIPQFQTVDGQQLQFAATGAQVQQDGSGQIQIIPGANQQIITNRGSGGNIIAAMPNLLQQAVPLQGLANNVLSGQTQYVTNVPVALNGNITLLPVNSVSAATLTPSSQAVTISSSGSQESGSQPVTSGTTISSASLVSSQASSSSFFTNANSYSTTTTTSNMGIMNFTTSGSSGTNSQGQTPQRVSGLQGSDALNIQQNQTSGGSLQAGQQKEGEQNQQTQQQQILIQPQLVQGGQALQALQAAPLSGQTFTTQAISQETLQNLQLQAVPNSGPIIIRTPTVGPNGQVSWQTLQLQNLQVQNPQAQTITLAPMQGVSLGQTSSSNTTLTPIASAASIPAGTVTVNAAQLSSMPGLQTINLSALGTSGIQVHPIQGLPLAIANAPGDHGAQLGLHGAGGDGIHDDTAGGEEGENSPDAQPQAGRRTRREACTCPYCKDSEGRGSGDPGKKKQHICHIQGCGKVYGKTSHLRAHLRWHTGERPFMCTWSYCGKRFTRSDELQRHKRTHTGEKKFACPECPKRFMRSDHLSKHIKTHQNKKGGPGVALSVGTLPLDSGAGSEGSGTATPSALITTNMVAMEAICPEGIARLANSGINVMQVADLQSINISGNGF

`CCOc1ccc2c(c1)C(C)CC(C)(C)N2` (stereo not given): the compound was classed as inactive in [1], in [2], in assay [3], in assay [4], in assay [5] and in assay [6]. The result in [7], in assay [8], in assay [9], in assay [10], in [11] and in assay [12] was inactive. The outcome in assay [13], in assay [14], in assay [16], in [17], in assay [18] and in [19] was inactive. The compound was called inactive in assay [20]. The AC50 (usually the midpoint of the concentration-response curve, whichever way the signal moves) in [15] was 2 µM (active).
Take `CCCc1c(OCCCCc2nn[nH]n2)ccc(C(C)=O)c1O`: the outcome in [1], in assay [2], in assay [4], in assay [5], in assay [7] and in assay [8] was inactive. Moreover, the outcome in [9], in [10], in [11], in [12], in assay [14] and in assay [16] was inactive. Besides, the outcome in [17], in assay [18], in [19] and in [20] was inactive. Besides, the AC50 was 135 µM (active) in [3], 180 µM (active) in assay [6], 128 µM (active) in [13] and 27.4 µM (active) in assay [15].
Regarding `CC/C=C\CCO`, the compound was called inactive in assay [1], in [2], in assay [3], in [4], in [5] and in assay [6]. In addition, the result in assay [7], in assay [8], in assay [9], in assay [10], in assay [11] and in [12] was inactive. The compound was classed as inactive in assay [13], in assay [14], in [16], in assay [17], in assay [18] and in assay [19]. The outcome in assay [20] was inactive. Besides, in assay [15], the AC50 was 29.3 µM (active).
Turning to `C=CC(C)(CCC=C(C)C)OC(=O)c1ccccc1` (stereo not given), the compound was called inactive in assay [1], in [2], in assay [6], in assay [7], in assay [8] and in assay [9]. Further, the result in [10], in assay [11], in assay [12], in assay [14], in [16] and in assay [17] was inactive. Besides, the outcome in [18], in assay [19] and in assay [20] was inactive. Moreover, the AC50 is 100 µM (active) in [3]; 34.2 µM (active) in assay [4]; 127 µM (active) in assay [5]; 177 µM (active) in assay [13]; 6.33 µM (active) in assay [15].
